Source: PubChem BioAssay (NCI)
This is part of a sample that, as a whole, favours compounds with a hit. Of some 83,000 tested, about 20% had one in any assay.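 Each cell line was grown in a 96-well plate and treated with one concentration of compound for 48 hours. Values below 10 were considered active.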 Unmarked numbers belong to inactive results. Active and inactive are the calls of the source.

How the values were obtained:
Test in all cases: NCI-60 one-dose screen, 48 h (100 = growth as untreated, 0 = no growth, -100 = all killed)
Details in all cases: 10 µM
NCI-H23 lung = system: NCI-H23 lung
NCI-H226 lung = system: NCI-H226 lung
HOP-62 NSCLC = system: HOP-62 NSCLC
NCI-H460 lung = system: NCI-H460 lung
HOP-92 NSCLC = system: HOP-92 NSCLC
NCI-H522 lung = system: NCI-H522 lung
A549/ATCC NSCLC = system: A549/ATCC NSCLC
786-0 renal = system: 786-0 renal
COLO 205 colon = system: COLO 205 colon
DU-145 prostate = system: DU-145 prostate
K-562 leukemia = system: K-562 leukemia
MALME-3M melanoma = system: MALME-3M melanoma
MDA-MB-231 breast = system: MDA-MB-231 breast
RXF 393 renal = system: RXF 393 renal
SF-268 CNS = system: SF-268 CNS
SF-295 CNS = system: SF-295 CNS
SF-539 CNS = system: SF-539 CNS
UACC-257 melanoma = system: UACC-257 melanoma
M14 melanoma = system: M14 melanoma

Compound | growth (NCI-H23 lung) | growth (NCI-H226 lung) | growth (HOP-62 NSCLC) | growth (NCI-H460 lung) | growth (HOP-92 NSCLC) | growth (NCI-H522 lung) | growth (A549/ATCC NSCLC) | growth (786-0 renal) | growth (COLO 205 colon) | growth (DU-145 prostate) [%] | growth (K-562 leukemia) | growth (MALME-3M melanoma) | growth (MDA-MB-231 breast) | growth (RXF 393 renal) | growth (SF-268 CNS) | growth (SF-295 CNS) | growth (SF-539 CNS) | growth (UACC-257 melanoma) | growth (M14 melanoma)
COc1ccc(-c2nnc(SCC(=O)Nc3ccc(C(=O)/C=C/c4ccccc4)cc3)n2-c2ccccc2)cc1OC | 80.8% | 50.4% | 102% | 37.1% | 78.4% | 53.8% | 51.9% | 67.1% | 56.1% | 50.4 | 37.2% | 36.4% | 73.4% | 72.4% | 84.8% | 106% | 0.289% (active) | 72.4% | 57.7%
Cc1ccc(S(=O)(=O)N(C)CCCCCC(=O)O)cc1 | 99.1% | 99.7% | 92.3% | 107% | 110% | 90% | 95% | 95.3% | 107% | 102 | 104% | 98.5% | 110% | 103% | 99% | 92.7% | 97.9% | 98.2% | 95.1%
COc1cc(-c2nn(-c3cccc(NC(=O)CN4CCOCC4)c3)cc2-c2cccnc2)ccc1Cl | 90.9% | 82.2% | 98.9% | 84% | 50.4% | 49.1% | 83.8% | 94.6% | 88.3% | 82.3 | 42.2% | 80.5% | 83.1% | 85.1% | 85.4% | 76.8% | 87% | 93.9% | 61%
O=C(CCCCC(=O)Oc1c(Cl)cc(Cl)cc1[N+](=O)[O-])Oc1c(Cl)cc(Cl)cc1[N+](=O)[O-] | 96.5% | 106% | 102% | 106% | 118% | 89.5% | 103% | 101% | 121% | 106 | 85.9% | 98.8% | 106% | 120% | 96.3% | 97.2% | 100% | 99.5% | 103%
COc1cc(/C=C/c2cc(/C=C/c3ccc(O)c(OC)c3)nc(N)n2)ccc1O | -2.79% (active) | 11.7% | 4.85% (active) | 5.54% (active) | -21.2% (active) | -41.3% (active) | 10.1% | -58.9% (active) | -50.4% (active) | 13 | 5.49% (active) | -28.9% (active) | 3.39% (active) | -63.9% (active) | 3.56% (active) | -5.25% (active) | 11.9% | -1.9% (active) | -26.1% (active)
COC1OC(COS(=O)OC)C(O)C(O)C1OS(=O)OC (configuration not stated) | 101% | 95.7% | 104% | 101% | 108% | 98.5% | 103% | 106% | 110% | 99.5 | 102% | 97.1% | 103% | 111% | 103% | 103% | 98.3% | 99.5% | 
CN1CCN(CCC(=O)Nc2cccc(-n3cc(-c4ccncc4)c(-c4ccc(Cl)c(O)c4)n3)c2)CC1 | 46.4% | 66.6% | 53.7% | 13.4% | 27.9% | 16.9% | 30.2% | 32.2% | 12.8% | 25.8 | 12.8% | 47.6% | -72% (active) | 30% | 50.8% | 19.3% | -4.71% (active) | 46.3% | 12.3%
COc1ccc(-c2cc(-c3ccc(Cl)cc3)nc(SCCCC(=O)NO)n2)cc1OC | -8.91% (active) | -5.3% (active) | 2.14% (active) | -17.7% (active) | -0.324% (active) | -5.35% (active) | 8.3% (active) | 4.57% (active) | 6.86% (active) | 14.2 | 3.01% (active) | 6.86% (active) | 6.55% (active) | -38.2% (active) | 8.6% (active) | -32.6% (active) | -35.7% (active) | 16.1% | 
NNC(=O)Oc1c(Cl)cc(Cl)cc1[N+](=O)[O-] | 97.8% | 106% | 94.6% | 110% | 115% | 96.9% | 96.9% | 105% | 110% | 103 | 102% | 94.4% | 113% | 113% | 102% | 103% | 105% | 104% | 101%
COc1cc2cc(Oc3ccc(NC(=O)Nc4cccc(C(F)(F)F)c4)cc3)c(C)nc2cc1OC | 6.78% (active) | -23.5% (active) | 25% | 2.68% (active) | -29.5% (active) | -17.4% (active) | 3.09% (active) | 15.1% | -20.2% (active) | 26.7 | 11.5% | 7.22% (active) | -8.32% (active) | -13.1% (active) | 29.2% | -15% (active) | 11.7% | -14.5% (active) | 22.7%
CC(=O)N[C@H](C(=O)N[C@@H](CCCNC(=N)N)C(=O)N[C@@H](CCCCN)C(=O)N[C@@H](CCCNC(=N)N)C(=O)N[C@]1(C)CCC/C=C\CCC[C@@](C)(C(=O)N[C@@H](CC(C)C)C(=O)N[C@@H](CC(C)C)C(=O)N[C@@H](CCC(N)=O)C(=O)N[C@@H](CCC(=O)O)C(=O)N[C@@H](CCCNC(=N)N)C(=O)N[C@@H](CCC(=O)O)C(=O)N[C@@H](CC(C)C)C(=O)N[C@H](C(=O)N[C@@H](CCC(=O)O)C(N)=O)C(C)C)NC(=O)[C@H](CCCNC(=N)N)NC(=O)[C@H](CC(C)C)NC1=O)C(C)C | 106% | 102% | 109% | 105% | 115% | 96.8% | 94.7% | 98.1% | 102% | 99.7 | 104% | 137% | 108% | 119% | 101% | 106% | 102% |  | 
CN(C)CCOc1ccc(-c2nc3sccn3c2-c2ccnc(S(C)(=O)=O)n2)cc1 | 103% | 102% | 87.5% | 103% | 57% | 106% | 95% | 105% | 114% | 112 | 102% | 112% | 110% | 113% | 117% | 103% | 102% | 101% | 
O=C1/C=C/[C@@H](O)[C@@H]2C[C@@H](O)C[C@H]2/C=C/CCC[C@@H](C(F)(F)F)O1 | 81.4% | 59.9% | 99.3% | 104% | 99.4% | 88% | 99.3% | 92.6% | 22% | 119 | 92% | 65% | 96.7% | 42.7% | 93.9% | 97.2% | 105% | 51.8% | 112%
O=C(CSc1nccc(Nc2cccc3ccccc23)n1)c1ccc(Cl)cc1 | 79.6% | 84.8% | 81.9% | 99.5% | 82.5% | 81.9% | 87.7% | 102% | 108% | 116 | 84.3% | 101% | 79.1% | 106% | 95% | 95% | 94.5% | 109% | 85.8%
COc1ccc2cc(-c3nc4ccccc4s3)c(Cl)nc2c1OC | 84.4% | 93.9% | 90.7% | 98.4% | 85.3% | 101% | 110% | 119% | 98% | 113 | 92.3% | 109% | 87.3% | 104% | 93.3% | 108% | 99% | 109% | 
CC[C@@H]1NC(=O)[C@H]([C@H](O)[C@H](C)C/C=C/c2ccc(CN3C(=O)CCCC3=O)cc2)N(C)C(=O)[C@H](C(C)C)N(C)C(=O)[C@H](CC(C)C)N(C)C(=O)[C@H](CC(C)C)N(C)C(=O)[C@@H](C)NC(=O)[C@H](C)NC(=O)[C@H](CC(C)C)N(C)C(=O)[C@H](C(C)C)NC(=O)[C@H](CC(C)C)N(C)C(=O)CN(C)C1=O | 68.8% | -22.8% (active) | 62.1% | 71.2% | 53.3% | 23.5% | 47.1% | 67.1% | 53.9% | 64.1 | 39.6% | 83% | 51.4% | 17.3% | 63.1% | 39% | 23.7% | 20.8% | 
